# Source: PubChem BioAssay (National Center for Advancing Translational Sciences (NCATS))
# Tb PYK inh: T. brucei pyruvate kinase inhibition | Q57TT1 | TbPYK enzyme, Kinase-Glo Plus ATP luminescence, 45 min | Potency, µM (series often up to 76.8 µM), hits mostly inhibitors | hit rate 0.12% among 410,000; further: nearly all actives have a fitted effect of over 50% in size
#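 Assay buffer: 50 mM TEA pH 7.2, 100 mM KCl, 10 mM MgCl2, 0.05% BSA, 0.01% Tween-20. Pyruvate kinase from T. brucei plus substrate met compound, then ADP (130 uM final). Luminescence was read post 45 min RT.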
# FBPA Giardia inh: inhibitors of Giardia lamblia fructose-1,6-bisphosphate aldolase. A8B2U2. purified Giardia FBPA. Potency, µM (doses to about 59.6 µM), actives largely listed as inhibitors. hit rate 0.71% among 290,000. AID 2451; further: nearly all actives have a fitted effect of over 55% in size
#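 40 nM FBPA preincubated 10 min at RT with compound (up to 57.5 uM final), then substrate plus GAPDH/TPI/NAD/arsenate coupling and diaphorase/resazurin added. Fluorescence read after 20 min at RT, 525/598 nm.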
# Shiga inhibitor: Shiga toxin inhibition | hit rate 9.2% among 290,000 | AID 2315 | Vero cells, Shiga toxin protein synthesis inhibition reporter | inhibition, % at 38.7 µM; in the data active means inhibition mostly above about 28%, no sharp cut-off; inactive means mostly below about 43%
# LmPK inh: LmPK (Leishmania mexicana) enzyme inhibition | purified LmPK, Kinase-Glo ATP luminescence, 1 h | Q27686 | hit rate 0.37% among 290,000 | Potency, µM (series often up to 57.5 µM), hits mostly inhibitors
# Target sequence (Q27686 whole entry, looked up): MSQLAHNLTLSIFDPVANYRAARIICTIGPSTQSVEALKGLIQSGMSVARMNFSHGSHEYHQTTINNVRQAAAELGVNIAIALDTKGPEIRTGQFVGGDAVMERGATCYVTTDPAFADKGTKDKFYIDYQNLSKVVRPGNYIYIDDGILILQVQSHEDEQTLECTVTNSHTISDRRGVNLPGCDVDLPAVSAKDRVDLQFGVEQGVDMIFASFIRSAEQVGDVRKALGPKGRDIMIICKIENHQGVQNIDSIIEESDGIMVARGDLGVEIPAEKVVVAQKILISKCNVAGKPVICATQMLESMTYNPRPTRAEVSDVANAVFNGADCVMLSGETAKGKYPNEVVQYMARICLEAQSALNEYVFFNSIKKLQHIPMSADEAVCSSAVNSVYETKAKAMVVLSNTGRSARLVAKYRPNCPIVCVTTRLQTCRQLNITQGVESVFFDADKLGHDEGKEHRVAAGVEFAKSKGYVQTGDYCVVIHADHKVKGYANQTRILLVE
#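 qHTS format; LmPK 0.1 nM; substrates PEP 0.5 mM and ADP 0.1 mM. One-hour room-temperature incubation, then coupled luciferase luminescence; 0.5 nM enzyme wells mark activation.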
# CHX counter: counter-screen for Shiga toxin inhibitors: cycloheximide protein synthesis inhibition; cell reporter, cycloheximide protein synthesis inhibition counterscreen; max response, %; hit rate 12% among 300,000; in the data active means max response mostly above about 13%, no sharp cut-off; inactive means mostly below about 14%; further: read at 38.3 µM for the half of the compounds with a filed dose
# Sm TGR inh: S. mansoni TGR enzyme inhibition. Potency, µM (highest dose often 114 µM), most hits filed as inhibitors. purified TGR, DTNB reduction, TNB absorbance 405 nm. hit rate 3% among 360,000. Q962Y6; further: nearly all actives have a fitted effect of over 60% in size
#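 Kinetic colorimetric format: TGR-catalysed, NADPH-driven DTNB reduction monitored via TNB absorbance. Enzyme dispensed at 20 nM; compound exposure 15 min at room temperature before reaction start.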
# Numbers stand for hits; i = inactive; ? = inconclusive; nt = not tested or not shown; ! = not active in a repeat; [ ] = dose if it differs, or a comment. Only a selection was taken, and hits are over-represented in it overall. Unless noted, the call rests on the fitted dose curve; in most records, active means well fitted curve in the direction sought with a large enough effect; inconclusive means small, poorly fitted or top-dose-only effect, or another doubt; inactive means no such curve, though single readings can be large; an effect the other way counts as inactive or inconclusive.
SMILES,Tb PYK inh,FBPA Giardia inh,Shiga inhibitor,LmPK inh,CHX counter,Sm TGR inh
Cc1cccc(-c2noc(-c3cccnc3NCc3ccco3)n2)c1,i,nt,nt,nt,nt,i
COc1cc2c(cc1OC)C1N(CC2)C(=O)CCC12C(=O)CCCC2=O (stereo not drawn),nt,i,nt,nt,nt,nt
CN(C)S(=O)(=O)N1C(=O)c2ccccc2C1=O,i,i,i,28.2µM,i,i
Cc1cc(C)c2[nH]c(=O)c(C(c3nnnn3CC3CCCO3)N3CCC(C)CC3)cc2c1 (stereo not drawn),i,i,i,i,i,14µM
Cc1cccc(-n2c(C)cc(C=C(C#N)C#N)c2C)c1,i,i,i,i,i,i
CCCCC1C2C(=O)N(c3ccc(C)cc3)C(=O)C2ON1c1ccccc1 (stereo not drawn),i,i,103.7,i,34.7,?
O=C(CCc1nnc(CCCc2ccccc2)o1)NCCCC1CCCC1,i,i,120,i,41,i
CC1CCC(NC(=O)C2(C)Cc3ccccc3C(=O)N2Cc2ccc(Cl)cc2)CC1 (stereo not drawn),i,nt,nt,nt,nt,i
COC(=O)c1cccc(NC(=O)COc2cccc([N+](=O)[O-])c2)c1,i,i,i,i,16,i
C=CCc1ccc(OCc2ccc(C(=O)Nc3ccc(NC(C)=O)cc3)o2)c(OC)c1,i,i,136,i,47,45µM!
CC(=O)c1ccc(N2CCN(C(=O)C(=O)c3c(C)[nH]c4ccccc34)CC2)cc1,i,i,i,i,15,i
N#CCCCS(=O)(=O)c1nc2ccccc2s1,nt,i,nt,nt,nt,nt
O=C(NCCCN1CCN(c2ccccc2)CC1)c1nnc(Cc2c(F)cccc2Cl)o1,i,nt,nt,nt,nt,i
COc1cc(OC)cc(C(=O)Nc2ccccc2-c2nc3ccccc3s2)c1,i,nt,nt,nt,nt,i
COc1ccc(OC)c(-c2cc(C(=O)N3CCCc4ccccc43)no2)c1,i,i,i,i,i,i
O=C1N/C(=C/c2ccc(N3CCCC3)cc2)C(=O)N1c1ccccc1,i,i,49,i,17,i
CCOc1ccc2nc(NC(=O)CN3CCN(C)CC3)sc2c1,i,i,i,i,26.8,i
CC(C(=O)O/N=C(\N)c1ccccn1)c1ccc([N+](=O)[O-])cc1 (stereo not drawn),i,i,70,i,40,i
COc1ccc(N2C(=O)c3ccccc3NC2c2ccc(OC)c(COc3ccccn3)c2)cc1 (stereo not drawn),i,i,i,i,16,i
CC(C)c1ccc(NC(=O)/C(C#N)=C/c2ccncc2)cc1,i,nt,18,i,26,i
COc1cccc(OC)c1C(=O)Nc1nc(-c2ccccc2)cs1,i,i,nt,i,i,i
S=C(NCCN1CCOCC1)Nc1ccc(-c2nc3ccccc3[nH]2)cc1,i,i,177,i,28,i
CCOC(=O)/C(=C\C=C\c1ccccc1)NC(=O)c1ccccc1,i,i,i,i,i,i
COc1ccc(OC(=O)N2C/C(=C/c3ccccc3)C(=O)/C(=C\c3ccccc3)C2)cc1,i,nt,nt,nt,nt,nt
COc1cccc(CC(=O)OCC(=O)NCCc2ccc(F)cc2)c1,i,nt,nt,nt,nt,i
SMILES,Tb PYK inh,FBPA Giardia inh,Shiga inhibitor,LmPK inh,CHX counter,Sm TGR inh
CC(=O)N1N=C(c2ccc(C)cc2)OC1c1cccnc1 (stereo not drawn),i,i,61,i,i,i
Cc1cccc2c3nc4ccccc4nc3n(C)c12,i,i,i,i,i,i
COc1cc(CNCc2ccco2)ccc1OCc1ccccc1,i,i,61.4,i,32.8,i
CCCOC1CCCN(C(=O)CCc2nnc(-c3ccc4c(c3)OCO4)o2)C1 (stereo not drawn),i,nt,117,i,46,i
O=C(Nc1cccc(F)c1)N1CCCC2(CCNCC2)C1,i,i,nt,nt,nt,nt
COc1ccc(Cl)cc1NC(=O)C1CCN(C(=O)C2CC(=O)N(c3ccc(C)cc3)C2)CC1 (stereo not drawn),i,i,i,i,i,i
CCCCC(=O)N(C)c1c(C)nc2ccc(C(=O)N(CC)CCN(C)C)cn12,i,nt,nt,nt,nt,nt
CC(C)C(=O)Nc1nnc(NC(=S)Nc2ccccc2)s1,i,i,68,i,34,25µM
COc1ccc(/C(O)=C2\C(=O)C(=O)N(CCN3CCOCC3)C2c2ccccc2OC)cc1 (stereo not drawn),i,i,i,i,i,i
Cc1ccc(Cn2c(C(=O)O)c(CNC3CCCCCC3)c3ccc(C)cc32)cc1,i,nt,nt,nt,nt,i
CCc1ccc(-c2nnn(CCC(=O)OC)n2)cc1,i,i,i,i,19,i
COc1ccc(N2C(=O)[C@H]3[C@@H](C2=O)C2c4ccccc4C=NN2[C@H]3C(=O)C(C)(C)C)cc1 (stereo partly drawn),i,i,i,i,i,i
O=C(Nc1ccccc1C(=O)NCC1CCCO1)c1ccc(Cl)cc1 (stereo not drawn),i,i,i,i,i,i
COc1ccc(C(=O)N2CCC3(CCCN(c4ncccn4)C3)CC2)cc1,i,i,nt,nt,nt,nt
CSc1ccc(CCNC(=O)CCn2c(=O)c3cccn3c3ccc(F)cc32)cc1,i,nt,nt,nt,nt,i
Cc1cc(C)c2[nH]c(=O)c(C(c3nnnn3CC3CCCO3)N3CCCC(C)C3)cc2c1 (stereo not drawn),i,i,i,i,i,13µM
O=C(C1CC(c2ccc(F)cc2)=NO1)N1CCC2(CC1)OCCO2 (stereo not drawn),i,i,71,i,45,i
CCn1c(=O)c2cc(C(=O)NC3CCC(C)CC3)sc2c2ccccc21 (stereo not drawn),i,nt,nt,nt,nt,i
C[C@H](CCCC/C=C/C(=O)O)O[C@@H]1O[C@@H](C)[C@H](O)C[C@H]1O,i,nt,nt,nt,nt,56µM
O=C(CSc1nnc(-c2ccc(F)cc2)c2ccccc12)Nc1ccccc1,i,i,i,i,22,i
COc1ccc(N2CCN(CCCNC(=O)c3cnn(-c4ccc(C)cc4)c3-n3cccc3)CC2)cc1,i,nt,nt,nt,nt,i
N#Cc1c(-c2ccco2)cc(-c2ccccn2)nc1N,i,i,i,i,33,10µM
CCN(CC)CCCNC(=O)C1CCN(C(=O)c2oc3cc4sc(N(C)C)nc4cc3c2C)CC1,i,i,i,i,19.0,i
COc1ccc(C(=O)Nc2sc(C)c(-c3ccccc3)c2C#N)cc1OC,i,i,i,i,i,i
COCc1c(CCl)cnc(C)c1O,i,i,48,i,8.1,i
SMILES,Tb PYK inh,FBPA Giardia inh,Shiga inhibitor,LmPK inh,CHX counter,Sm TGR inh
Cc1ccc(N2C(=O)C(CC(=O)Nc3ccc(F)cc3)N(Cc3ccc4c(c3)OCO4)C2=O)cc1 (stereo not drawn),i,nt,nt,nt,nt,i
Cc1cccc(Cc2c(C)nc3nc(SCC(=O)NC4CCCCC4)nn3c2C)c1,i,nt,nt,nt,nt,i
COC(=O)CSc1nc2cc3c(cc2cc1C#N)OCO3,i,i,89.6,i,38.0,i
Clc1ccc(CO/N=C2\CCCc3nonc32)cc1,i,i,i,i,27,i
CCOC(=O)c1c(-c2ccc(Br)cc2)csc1NC(=O)c1ccc(C(C)(C)C)cc1,i,nt,nt,nt,nt,i
CO[C@H]1COC(=O)[C@H](C)COC(=O)[C@H](C)NC(=O)C/C=C\[C@H]1C,nt,i[12.9 µM],nt,nt,nt,nt
CCn1cc2nc(SCc3cc(C)ccc3C)n(Cc3ccc(C)cc3)c(=O)c2n1,i,nt,nt,nt,nt,i
Cc1ccc(CNC(=O)c2ccc(Cn3nc(C)c(Cl)c3C)o2)cc1,i,i,i,i,i,25µM
C/C(=N/NC(=O)c1cccs1)c1cccc(NC(=O)C2CC2)c1,i,i,95.4,i,38.5,i
CCOC(=O)c1nc(S(C)(=O)=O)ncc1Cl,i,i,i,i,26,8.9µM
COc1ccc(/C=N/NC(=O)c2cccc(O)c2)cc1Cn1nc(C)c([N+](=O)[O-])c1C,i,i,i,i,i,i
